This is a sample that favours compounds with a hit; in the whole collection about 27% have one here.
CYP2C9 inhib: human CYP2C9 inhibition. P11712. CYP2C9 Supersomes, luciferin-H conversion, luminescence. inhibition, % at 5 µM. 96,000 tested, 20% active;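 active = blocking of liver enzyme CYP2C9 beyond about 50% at 5 µM, limit read from the data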
CYP2C19 activ: cytochrome P450 2C19 (human) activation; P33261; recombinant CYP2C19, luciferin-H EGE luminescence; stronger effect = higher value; 0 = fully inhibited enzyme, 1 = untreated enzyme; activation factor at 5 µM; 96,000 tested, under 10 active;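 active = activation factor of at least 2 at 5 µM in the primary screen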
Target sequence (P33261 whole entry, looked up): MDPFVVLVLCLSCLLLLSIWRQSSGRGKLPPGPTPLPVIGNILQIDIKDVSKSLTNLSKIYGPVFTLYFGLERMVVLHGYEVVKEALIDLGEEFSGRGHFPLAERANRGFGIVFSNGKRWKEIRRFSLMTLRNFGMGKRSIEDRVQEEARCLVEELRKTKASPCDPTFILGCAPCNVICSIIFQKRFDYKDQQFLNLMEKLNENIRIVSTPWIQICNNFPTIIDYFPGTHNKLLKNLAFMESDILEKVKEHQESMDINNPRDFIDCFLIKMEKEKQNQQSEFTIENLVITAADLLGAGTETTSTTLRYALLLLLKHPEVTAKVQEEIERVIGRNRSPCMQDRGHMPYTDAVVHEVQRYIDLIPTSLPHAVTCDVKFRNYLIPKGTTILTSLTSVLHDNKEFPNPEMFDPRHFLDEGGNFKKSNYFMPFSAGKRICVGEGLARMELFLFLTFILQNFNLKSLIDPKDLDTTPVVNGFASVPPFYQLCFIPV
sEH inh: inhibitors of human soluble epoxide hydrolase. AID 707. recombinant human sEH enzymatic activity assay. inhibition, % at 2 µM. P34913. 91,000 tested, 0.34% active; in the data active = inhibition above about 80%
sEH act: activators of human soluble epoxide hydrolase; activation, % at 2 µM; AID 717; P34913; 91,000 tested, 0.04% active; purified human sEH enzymatic activity, activator screen; in the data active = activation above about 37%
CYP2C9 activ: increases human cytochrome P450 2C9 activity. 96,000 tested, 1.4% active. P11712. recombinant CYP2C9, luciferin-H conversion, luminescence; stronger effect = higher value; factor 1 = untreated enzyme, 0 = blocked. activation factor at 5 µM;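 active = activation factor of 2 or more for CYP2C9 at a 5 µM dose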
CYP2C19 inhib: human CYP2C19 inhibition. P33261. CYP2C19 Supersomes, luciferin-H EGE luminescence, 30 min. inhibition, % at 5 µM. 96,000 tested, 21% active. AID 778;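 active = CYP2C19 inhibition above a set limit at 5 µM in the primary screen, cut at about 50% in these data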
Of the large screens only hits and unclear results are named; the others gave an inactive call.

CC(CNC(=O)c1cc(Cl)ccc1[N+](=O)[O-])NC(=O)c1cc(Cl)ccc1[N+](=O)[O-] (stereo not drawn)	none
CCOC(=O)CSc1ncc(OC)c(Sc2ccc(Cl)cc2)n1	CYP2C9 inhib 57.5 (no result: sEH inh, sEH act)
C/C(=N\OC(=O)c1cccc(C)c1)c1sc(-c2ccccc2)nc1C	CYP2C19 inhib 52.4
O=c1c2ccccc2oc2ncccc12	none
CCOC(=O)c1c(C)nn(Cc2ccccc2)c1N	none
COc1cnc(SCc2c(Cl)cccc2Cl)nc1Cl	none
COc1cccc(N2CCN(C3CC(=O)N(c4ccc(C)c(Cl)c4)C3=O)CC2)c1 (stereo not drawn)	none (no result: sEH inh, sEH act)
CCSC(C)CC1C/C(=N/O)c2c(CC)noc2C1 (stereo not drawn)	CYP2C9 inhib 93.5, CYP2C19 inhib 90.0 (no result: sEH inh, sEH act)
COc1ccc(S(=O)(=O)n2ccc(-c3ccc(OCCN(C)c4ccccn4)cc3)n2)cc1	CYP2C9 inhib 57
Cc1ccccc1NC(=O)C(=O)NCc1ccccn1	CYP2C19 inhib 89
COc1ccc(S(=O)(=O)n2nc(OC(=O)c3ccccc3Br)cc2N)cc1	CYP2C9 inhib 93
Cc1nc2ccccn2c1-c1csc(NCc2ccco2)n1	CYP2C9 inhib 59, CYP2C19 inhib 72
CN(C)CCC(O)(c1ccccc1)c1ccccc1	none
Nc1ccccc1C(=O)NNc1ncc(C(F)(F)F)cc1Cl	none
Cc1[nH]c(=O)[nH]c(=O)c1S(=O)(=O)Nc1ccc(Oc2ccccc2)cc1	CYP2C9 inhib 96, CYP2C19 inhib 92
CCOC(=O)C1=C(C)n2c(s/c(=C/c3cccc([N+](=O)[O-])c3)c2=O)=NC1c1ccc(O)c(OC)c1 (stereo not drawn)	CYP2C9 inhib 67.2, CYP2C19 inhib 55.4
CCc1nc2ccccc2c(C(=O)OCC(=O)Nc2cccc(S(=O)(=O)N3CCOCC3)c2)c1C	none
COc1ccc(S(=O)(=O)N2CCC(C)CC2)cc1Br	CYP2C9 activ 2.9, CYP2C19 inhib 71
COc1cccc(-n2sc3c(c2=S)-c2cc(OC)ccc2NC3(C)C)c1	CYP2C9 inhib 68.7
CCn1cc(Cl)c(C(=O)N2N=C3/C(=C/c4cccs4)CCCC3C2c2cccs2)n1 (stereo not drawn)	none (no result: CYP2C9 inhib, CYP2C19 activ, CYP2C9 activ, CYP2C19 inhib)
Cc1ccc(CNC(=O)CCCn2c(=O)[nH]c3ccccc3c2=O)cc1	none
COc1ccc(NC(=O)C(C)N(c2ccc(C)cc2)S(C)(=O)=O)c(OC)c1 (stereo not drawn)	CYP2C9 inhib 52, CYP2C19 inhib 90
Nc1nnc(SCC(=O)N2CCN(c3cccc(Cl)c3)CC2)n1-c1ccccc1	none (no result: CYP2C9 inhib, CYP2C19 activ, CYP2C9 activ, CYP2C19 inhib)
CCCn1c(/N=C/c2c[nH]c3ccccc23)nc2ccccc21	none
O=C(CSc1nc(-c2ccccc2)cc(C(F)(F)F)n1)NCc1ccco1	none
COc1ccc(C(CNC(=O)C2CC(=O)N(Cc3ccc(C)cc3)C2)N(C)C)cc1 (stereo not drawn)	none (no result: sEH inh, sEH act)
COc1cc(C2C(C(C)=O)=C(O)C(=O)N2CCc2c[nH]c3ccccc23)ccc1O (stereo not drawn)	CYP2C9 inhib 63.7
CCOC(=O)c1c(C)[nH]c(C(=O)CN2C(=O)NC(C)(c3ccc4ccccc4c3)C2=O)c1C (stereo not drawn)	CYP2C9 inhib 62 (no result: sEH inh, sEH act)
Cc1cccc(OCc2nc(C#N)c(NCc3ccc4c(c3)OCO4)o2)c1	CYP2C9 inhib 97, CYP2C19 inhib 99
Cc1cc(C)nc(SCCc2ccncc2)n1	CYP2C19 inhib 73 (no result: sEH inh, sEH act)
CC1=C(c2ccc(C)cc2)S(=O)(=O)N(CC(=O)O)C1=O	CYP2C9 inhib 82 (no result: sEH inh, sEH act)
N#CC1=C(SCC(N)=O)NC2=C(C(=O)c3ccccc32)C1c1ccc(Cl)cc1 (stereo not drawn)	CYP2C9 inhib 63.0
CS(=O)(=O)c1ccc(Sc2nc3ccccc3[nH]2)c([N+](=O)[O-])c1	CYP2C9 inhib 79, CYP2C19 inhib 91
Cc1c(C(=O)N2CCOCC2)[nH]c2c1C(=O)CC(c1ccccc1Cl)C2 (stereo not drawn)	none
CCOC(=O)c1cnc(-n2cc(C)cn2)nc1Nc1ccccc1OCC	none
CN1/C(=C/C=N/n2cnnc2)C(C)(C)c2ccccc21	CYP2C19 inhib 92
CC(C)Nc1nc(NC(C)C)nc(N(C#N)CCOc2ccc(Cl)cc2Cl)n1	none (no result: CYP2C9 inhib, CYP2C19 activ, CYP2C9 activ, CYP2C19 inhib)
CCOC(=O)C1CCN(c2c(NCc3ccc(C(=O)NC4CCCC4)cc3)c(=O)c2=O)CC1	CYP2C9 inhib 61
CCCCn1nnc(NC(=O)c2ccc(-c3ccccc3)cc2)n1	none
Clc1ccc(NC2=NCCCCC2)cc1	none
CSc1nnc(C2CCCN2)n1C (stereo not drawn)	none

High-throughput results (PubChem)
